# Source: ChEMBL document CHEMBL3988442, “University of Dundee, Small-Polar-MMV Screening Library” (2021)
# Hit rate of the full screen: of about 66,000 compounds, about 960 (1.5%) showed an effect of 50% or more. The list comes from a sample in which strong results are over-represented; it also holds similar structures and randomly drawn compounds.
# Test system: Trypanosoma brucei
# Experiment: Trypanosoma brucei 72 hour study
# Assay type: functional, organism-based
# Parameters: scale not given: in the data most compounds retested in dose-response had high values
compound,measurement,setting,value
O=C1CC(c2cccc(Cl)c2)c2snc(C(=O)O)c2N1 (configuration not stated),Percent Effect,"30.3 µM, […]",-31.06%
CN1CCC(Oc2ccc(NC(=O)c3ccccc3Br)cc2)CC1,Percent Effect,"30 µM, 30.03 µM",65.56%
Cc1ccccc1C(=O)Nc1ccc(OC2CCN(C)CC2)cc1,Percent Effect,"30 µM, 30.03 µM",-8.393%
COc1ccccc1C(=O)Nc1ccc(OC2CCN(C)CC2)cc1,Percent Effect,"30 µM, 30.03 µM",-32.85%
Cl.O=C(NCC1CCCO1)c1cc(-c2ccncc2)c2cnccc2n1 (configuration not stated),Percent Effect,"30.3 µM, […]",-19.01%
CC1=Nc2c(c(=O)[nH]n2C(C)C)C(c2ccc3ncccc3c2)S1 (configuration not stated),Percent Effect,"30 µM, 30.03 µM",-30.02%
CC(Cn1cccn1)NCc1nc(-c2cccnc2)no1 (configuration not stated),Percent Effect,"30 µM, 30.03 µM",5.913%
CC(Cn1cccn1)NCc1nc(-c2cccc(Cl)c2)no1 (configuration not stated),Percent Effect,"30 µM, 30.03 µM",53.11%
CC(Cn1cccn1)NCc1nc(-c2ccc3c(c2)OCO3)no1 (configuration not stated),Percent Effect,"30.3 µM, […]",-4.603%
CCn1ccnc1C1CCCN(C(=O)c2sc(C)nc2C)C1 (configuration not stated),Percent Effect,"30 µM, 30.03 µM",-29.7%
Cc1nc(N)sc1C(=O)N1CCCC(c2nccn2CCCN(C)C)C1 (configuration not stated),Percent Effect,"30 µM, 30.03 µM",50.48%
Cc1cc(C)nc(N2CCCC(c3nccn3CCCN(C)C)C2)c1 (configuration not stated),Percent Effect,"30 µM, 30.03 µM",-17.07%
N#CCc1cccc(C(=O)N2CCN(CC(O)c3ccccc3)CC2)c1 (configuration not stated),Percent Effect,"30.3 µM, […]",6.868%
same,Percent Effect,"10 mM, 10 mM as filed; unlikely as a test dose",-3.185%
CCn1ccnc1CNCC1CCN(CC(O)c2ccccc2)CC1 (configuration not stated),Percent Effect,"30 µM, 30.03 µM",95.36%
Cc1ncccc1CNCC1CCN(CC(O)c2ccccc2)CC1 (configuration not stated),Percent Effect,"30 µM, 30.03 µM",36.2%
Cc1ccc(CNCC2CCN(CC(O)c3ccccc3)CC2)o1 (configuration not stated),Percent Effect,10 µM,51.2%
same,Percent Effect,"30.3 µM, […]",70.09%
Cc1noc(C)c1CNCC1CCN(CC(O)c2ccccc2)CC1 (configuration not stated),Percent Effect,"30 µM, 30.03 µM",39.8%
CCn1ccnc1CN1CCN(CC(O)c2ccccc2)CC1 (configuration not stated),Percent Effect,"30 µM, 30.03 µM",-18.29%
OC(CN1CCC(CNCc2ccccn2)CC1)c1ccccc1 (configuration not stated),Percent Effect,10 µM,-26.34%
same,Percent Effect,"30.3 µM, […]",32.19%
CN(C)CCOC[C@H]1CC[C@H]2[C@H](CCN2C(=O)c2ccoc2)O1.O=C(O)C(F)(F)F,Percent Effect,"30 µM, 30.03 µM",21.89%
Cc1cnn(CC2CCCN2C(=O)c2cn(C)c3ccccc23)c1 (configuration not stated),Percent Effect,10 µM,-33.63%
Cc1ccc(-c2cc(CNc3ncnc4c3CCNCC4)no2)cc1,Percent Effect,"30 µM, 30.03 µM",31.3%
CSc1ccc(CN(C)Cc2noc(C(C)(C)C)n2)cc1,Percent Effect,"30 µM, 30.03 µM",-12.59%
Cc1ccc2c(n1)N(CCn1cccn1)CCN(CC1CC1)C2.O=C(O)C(F)(F)F.O=C(O)C(F)(F)F,Percent Effect,"30.3 µM, […]",-30.39%
CS(=O)(=O)N1CCC(CNC(=O)C2CCCC2)CC1,Percent Effect,"30 µM, 30.03 µM",-35.01%
Cc1cc(N2CCC3(CCCN(CCO)C3=O)C2)nc(C)c1C#N (configuration not stated),Percent Effect,"30 µM, 30.03 µM",-51.69%
Cc1cc(C)c(C#N)c(N2CCC3(CCCN(CCO)C3=O)C2)n1 (configuration not stated),Percent Effect,"30 µM, 30.03 µM",-17.57%
COCCN1CCCC2(CCN(c3cc(C)c(C#N)c(C)n3)C2)C1=O (configuration not stated),Percent Effect,"30 µM, 30.03 µM",50.02%
Cn1cccc1C(=O)N1CCC2(CCN(C(=O)c3cccnc3)C2)CC1.O=C(O)C(F)(F)F,Percent Effect,"30.3 µM, […]",-55.95%
CC1c2ncc(CNC(=O)C3CC3)n2CCN1Cc1ccncc1.O=C(O)C(F)(F)F.O=C(O)C(F)(F)F (configuration not stated),Percent Effect,"30.3 µM, […]",-14.67%
C[C@@H]1C(=O)NC[C@H]2CN(CCc3ccccc3)C[C@H]21.O=C(O)C(F)(F)F,Percent Effect,"30.3 µM, […]",-1.404%
CCc1nc(CN(C(C)=O)C2CCN(CCc3ccccn3)C2)no1 (configuration not stated),Percent Effect,10 µM,65.29%
CCc1nc(CN(C(C)=O)C2CCN(CCc3ccccc3)C2)no1 (configuration not stated),Percent Effect,10 µM,-54.25%
CCc1nc(CN(C)C2CCN(CCc3ccccn3)C2)no1 (configuration not stated),Percent Effect,"30 µM, 30.03 µM",3.156%
Cc1ccc(CN2C[C@@H]3[C@@H](C(=O)NCC4CC4)CCS(=O)(=O)[C@@H]3C2)cc1.O=C(O)C(F)(F)F,Percent Effect,"30.3 µM, […]",-76.84%
O=C1C[C@H]2CC[C@@H](CN1)N2C(=O)Cc1ccsc1,Percent Effect,"30.3 µM, […]",-6.652%
CN(C)C(=O)COCc1cncc2c1CCN(Cc1ccccn1)C2.O=C(O)C(F)(F)F.O=C(O)C(F)(F)F,Percent Effect,"30.3 µM, […]",-50.95%
O=C(NC1CC1)[C@@H]1CCO[C@@H]2CCN(CCc3ccccc3)C[C@@H]21.O=C(O)C(F)(F)F,Percent Effect,"30.3 µM, […]",-14.39%
CC(C)n1c2ccccc2c2c1cc(C(=O)N(C)C)n2C,Percent Effect,"30.3 µM, […]",-58.05%
CC(CNC(=O)c1ccc(C#N)cc1)N1CCc2ccccc21 (configuration not stated),Percent Effect,"30.3 µM, […]",1.685%
CC(CNC(=O)Nc1ccc(C#N)cc1)N1CCc2ccccc21 (configuration not stated),Percent Effect,"30.3 µM, […]",100.3%
COc1ccc(NC(=O)NCC(C)N2CCc3ccccc32)cc1 (configuration not stated),Percent Effect,"30.3 µM, […]",-7.739%
CC(=O)Nc1c(C)noc1/C=C\c1ccc(S(=O)(=O)NC2CC2)cc1,Percent Effect,"30.3 µM, […]",-2.674%
CS(=O)(=O)N1CCCC1c1cccc(Nc2nccs2)n1 (configuration not stated),Percent Effect,"30.3 µM, […]",92.1%
COCC(=O)N1CCCC1c1cccc(Nc2ncc(C)s2)n1 (configuration not stated),Percent Effect,"30.3 µM, […]",85.92%
Cc1ccccc1CN1CCCC1c1cccc(Nc2nccs2)n1 (configuration not stated),Percent Effect,"30.3 µM, […]",5.594%
COCC(=O)N1CCCCC1c1ccnc(Nc2ncc(C)s2)n1 (configuration not stated),Percent Effect,"30.3 µM, […]",16.03%
Cc1cnc(Nc2cccc(C3CCCN3C(=O)CO)n2)s1 (configuration not stated),Percent Effect,"30.3 µM, […]",28.67%
c1ccc(CCN2CCCC2c2cccc(Nc3nccs3)n2)cc1 (configuration not stated),Percent Effect,"30.3 µM, […]",29.28%
